Common to all, as to test: DAPPL (digital affinity profiling via proximity ligation, sequencing); 10 mM Tris-HCl pH 7.5, 50 mM NaCl, 1 mM DTT, 4% glycerol, room temperature, 30 min; GST-TFs on glutathione beads, 16-mer random dsDNA library, 0.1% formaldehyde crosslink after washing; high values mean tight binding
One experiment has as its target T1, FEV (Homo sapiens, UniProt Q99581 1-238).
T1 sequence: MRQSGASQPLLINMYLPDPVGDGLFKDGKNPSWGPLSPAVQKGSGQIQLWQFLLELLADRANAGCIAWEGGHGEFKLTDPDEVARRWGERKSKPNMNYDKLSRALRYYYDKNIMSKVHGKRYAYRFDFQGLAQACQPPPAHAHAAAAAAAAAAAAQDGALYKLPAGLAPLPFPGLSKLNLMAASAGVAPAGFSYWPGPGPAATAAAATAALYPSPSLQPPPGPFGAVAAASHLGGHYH
To be noted: protein: recombinant; tags: N-terminal GST; dsDNA, one strand shown. An outline of the steps:
(§1)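 In yeast, human transcription factors were expressed with a GST fusion, then pulled down on glutathione beads and given DNA barcodes. Pooled with a tag-only sample, they were exposed to 200 nmole of a 16-mer random double-stranded DNA library (Tris/NaCl/DTT/glycerol buffer, room temperature, 30 min), washed, crosslinked with 0.1% formaldehyde, proximity-ligated using BsaI/T4 ligase for 1 h at 37 °C, PCR-amplified and read on an Illumina NextSeq500. Each hexamer's frequency of reads for a factor, divided by the matching frequency for the tag-only sample, gives the binding signal.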

A further experiment deals with ETV5 (Homo sapiens, UniProt P41161 1-510). To be noted: protein: recombinant; tags: N-terminal GST; dsDNA, one strand shown. An outline of the steps:
as §1

The target of a further experiment is HSF1 (Homo sapiens, UniProt Q00613 1-529). The settings on record: protein: recombinant; tags: N-terminal GST; chain copies: 3; dsDNA, one strand shown. Summed up:
as §1

The next experiment has as its target T2, SPIC (Homo sapiens, UniProt Q8N5J4 1-248).
T2 sequence: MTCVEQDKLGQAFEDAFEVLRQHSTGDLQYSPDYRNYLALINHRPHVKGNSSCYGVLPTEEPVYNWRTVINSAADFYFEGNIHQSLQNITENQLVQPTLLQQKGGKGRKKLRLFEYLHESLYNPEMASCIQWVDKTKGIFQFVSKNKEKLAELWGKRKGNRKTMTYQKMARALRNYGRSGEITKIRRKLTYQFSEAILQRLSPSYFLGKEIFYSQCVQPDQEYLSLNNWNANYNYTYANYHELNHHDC
To be noted: protein: recombinant; tags: N-terminal GST; dsDNA, one strand shown. An outline of the steps: as §1

The target of a further experiment is ELF4 (Homo sapiens, UniProt Q99607 1-663). The settings on record: protein: recombinant; tags: N-terminal GST; dsDNA, one strand shown. Summed up: as §1
The next experiment addresses T3, ELK4 (Homo sapiens, UniProt P28324-2 1-405).
T3 sequence: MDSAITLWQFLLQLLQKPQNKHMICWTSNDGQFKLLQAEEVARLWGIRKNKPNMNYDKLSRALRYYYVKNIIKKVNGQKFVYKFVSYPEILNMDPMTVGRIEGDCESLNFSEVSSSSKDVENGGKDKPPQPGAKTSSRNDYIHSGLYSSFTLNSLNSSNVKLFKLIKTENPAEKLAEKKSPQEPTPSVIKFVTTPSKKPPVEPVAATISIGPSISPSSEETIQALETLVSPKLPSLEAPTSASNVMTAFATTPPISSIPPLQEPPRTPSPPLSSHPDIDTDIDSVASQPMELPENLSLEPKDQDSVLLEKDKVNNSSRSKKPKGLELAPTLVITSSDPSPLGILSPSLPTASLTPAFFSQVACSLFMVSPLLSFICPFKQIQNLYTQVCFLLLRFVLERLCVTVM
The settings on record: protein: recombinant; tags: N-terminal GST; dsDNA, one strand shown. An outline of the steps: as §1

In a further experiment the target is T4, ETV2 (Homo sapiens, UniProt O00321 1-342).
T4 sequence: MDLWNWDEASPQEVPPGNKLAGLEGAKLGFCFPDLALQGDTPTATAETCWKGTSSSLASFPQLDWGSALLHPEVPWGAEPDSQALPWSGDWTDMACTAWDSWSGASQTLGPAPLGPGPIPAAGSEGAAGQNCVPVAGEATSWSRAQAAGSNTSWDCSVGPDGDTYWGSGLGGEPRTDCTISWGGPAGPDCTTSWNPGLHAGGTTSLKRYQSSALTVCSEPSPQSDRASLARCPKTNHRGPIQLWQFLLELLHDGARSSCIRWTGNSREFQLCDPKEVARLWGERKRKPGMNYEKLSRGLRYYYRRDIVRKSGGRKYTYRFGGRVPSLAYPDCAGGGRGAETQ
To be noted: protein: recombinant; tags: N-terminal GST; dsDNA, one strand shown. Summed up:
as §1

For another experiment, the target named is T5, ELF3 (Homo sapiens, UniProt P78545 1-371).
T5 sequence: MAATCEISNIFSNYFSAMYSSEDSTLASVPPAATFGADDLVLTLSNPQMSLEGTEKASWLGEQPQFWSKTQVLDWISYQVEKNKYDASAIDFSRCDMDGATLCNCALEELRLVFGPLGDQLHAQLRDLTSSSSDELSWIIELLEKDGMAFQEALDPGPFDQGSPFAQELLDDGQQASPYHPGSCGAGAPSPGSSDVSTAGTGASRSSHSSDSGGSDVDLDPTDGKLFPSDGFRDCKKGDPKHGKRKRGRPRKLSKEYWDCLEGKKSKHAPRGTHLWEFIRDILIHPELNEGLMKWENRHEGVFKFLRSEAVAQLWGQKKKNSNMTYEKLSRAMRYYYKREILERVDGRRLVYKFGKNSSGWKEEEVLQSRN
The settings on record: protein: recombinant; tags: N-terminal GST; dsDNA, one strand shown. An outline of the steps:
as §1

Another experiment deals with CRX (Homo sapiens, UniProt O43186 1-299). The settings on record: protein: recombinant; tags: N-terminal GST; dsDNA, one strand shown. An outline of the steps:
as §1

A further experiment has as its target ETV1 (Homo sapiens, UniProt P50549 1-477). The settings on record: protein: recombinant; tags: N-terminal GST; dsDNA, one strand shown. Summed up:
as §1

The target of the next experiment is T6, ERF (Homo sapiens, UniProt P50548 1-548).
T6 sequence: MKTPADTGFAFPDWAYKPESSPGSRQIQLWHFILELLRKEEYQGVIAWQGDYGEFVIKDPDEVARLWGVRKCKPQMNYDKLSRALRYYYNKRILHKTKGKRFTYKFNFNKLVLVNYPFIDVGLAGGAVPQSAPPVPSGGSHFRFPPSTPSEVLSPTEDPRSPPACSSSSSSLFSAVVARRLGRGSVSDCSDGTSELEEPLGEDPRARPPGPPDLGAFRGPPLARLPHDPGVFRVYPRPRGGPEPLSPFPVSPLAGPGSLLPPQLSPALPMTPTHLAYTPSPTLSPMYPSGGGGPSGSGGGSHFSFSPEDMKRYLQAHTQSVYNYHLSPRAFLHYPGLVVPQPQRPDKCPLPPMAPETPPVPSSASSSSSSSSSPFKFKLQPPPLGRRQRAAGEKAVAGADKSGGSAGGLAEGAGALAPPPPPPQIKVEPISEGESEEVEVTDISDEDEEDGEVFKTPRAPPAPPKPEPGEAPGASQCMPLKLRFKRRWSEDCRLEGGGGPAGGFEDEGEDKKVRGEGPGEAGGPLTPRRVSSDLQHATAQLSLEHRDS
To be noted: protein: recombinant; tags: N-terminal GST; dsDNA, one strand shown. Summed up:
as §1

The target in a further experiment is T7, ETV3L (Homo sapiens, UniProt Q6ZN32 1-361).
T7 sequence: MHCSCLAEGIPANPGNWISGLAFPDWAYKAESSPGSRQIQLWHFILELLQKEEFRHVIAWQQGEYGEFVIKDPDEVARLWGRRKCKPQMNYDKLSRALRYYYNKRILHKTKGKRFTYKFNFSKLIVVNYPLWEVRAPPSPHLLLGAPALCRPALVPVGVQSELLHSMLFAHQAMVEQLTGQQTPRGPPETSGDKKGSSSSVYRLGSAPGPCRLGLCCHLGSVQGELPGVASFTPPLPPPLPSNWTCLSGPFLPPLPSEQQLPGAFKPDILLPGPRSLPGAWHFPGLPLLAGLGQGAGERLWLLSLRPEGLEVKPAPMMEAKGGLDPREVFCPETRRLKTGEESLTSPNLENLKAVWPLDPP
To be noted: protein: recombinant; tags: N-terminal GST; dsDNA, one strand shown. An outline of the steps:
as §1

The target of another experiment is T8, ETS2 (Homo sapiens, UniProt P15036 1-469).
T8 sequence: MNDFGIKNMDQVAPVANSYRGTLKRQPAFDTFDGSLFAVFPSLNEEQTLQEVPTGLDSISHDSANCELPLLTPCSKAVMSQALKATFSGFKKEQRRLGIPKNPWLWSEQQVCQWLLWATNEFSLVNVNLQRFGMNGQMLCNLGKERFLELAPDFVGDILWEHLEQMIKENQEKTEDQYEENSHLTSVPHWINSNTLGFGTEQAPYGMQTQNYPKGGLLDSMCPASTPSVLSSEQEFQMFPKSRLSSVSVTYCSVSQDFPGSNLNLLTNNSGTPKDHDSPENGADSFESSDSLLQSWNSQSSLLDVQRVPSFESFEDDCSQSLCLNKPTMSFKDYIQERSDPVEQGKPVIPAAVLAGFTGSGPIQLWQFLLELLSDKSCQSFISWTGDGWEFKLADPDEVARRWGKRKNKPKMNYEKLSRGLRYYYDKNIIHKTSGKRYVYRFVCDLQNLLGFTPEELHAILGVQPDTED
To be noted: protein: recombinant; tags: N-terminal GST; dsDNA, one strand shown. An outline of the steps:
as §1

The target of the next experiment is T9, SPDEF (Homo sapiens, UniProt O95238 1-335).
T9 sequence: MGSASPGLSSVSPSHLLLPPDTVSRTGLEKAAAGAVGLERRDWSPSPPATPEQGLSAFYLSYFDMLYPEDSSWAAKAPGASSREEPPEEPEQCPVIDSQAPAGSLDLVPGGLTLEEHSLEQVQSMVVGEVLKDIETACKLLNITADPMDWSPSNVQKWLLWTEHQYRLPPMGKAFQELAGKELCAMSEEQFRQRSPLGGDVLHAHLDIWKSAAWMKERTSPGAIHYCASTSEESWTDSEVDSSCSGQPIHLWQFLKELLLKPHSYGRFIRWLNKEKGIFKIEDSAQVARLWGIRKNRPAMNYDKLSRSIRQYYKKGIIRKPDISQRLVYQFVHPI
To be noted: protein: recombinant; tags: N-terminal GST; dsDNA, one strand shown. An outline of the steps:
as §1

Another experiment addresses T10, ETV7 (Homo sapiens, UniProt Q9Y603 1-341).
T10 sequence: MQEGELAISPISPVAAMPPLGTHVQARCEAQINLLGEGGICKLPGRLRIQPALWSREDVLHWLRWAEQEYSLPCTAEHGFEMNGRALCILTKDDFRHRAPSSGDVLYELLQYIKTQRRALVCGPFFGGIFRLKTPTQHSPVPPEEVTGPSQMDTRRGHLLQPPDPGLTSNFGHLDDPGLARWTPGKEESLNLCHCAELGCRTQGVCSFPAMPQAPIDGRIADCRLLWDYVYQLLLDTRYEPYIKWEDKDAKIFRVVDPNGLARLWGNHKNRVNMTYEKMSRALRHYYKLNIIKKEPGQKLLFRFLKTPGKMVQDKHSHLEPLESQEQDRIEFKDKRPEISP
To be noted: protein: recombinant; tags: N-terminal GST; dsDNA, one strand shown. Summed up:
as §1

Another experiment deals with T11, ELF5 (Homo sapiens, UniProt Q9UKW6-2 1-255).
T11 sequence: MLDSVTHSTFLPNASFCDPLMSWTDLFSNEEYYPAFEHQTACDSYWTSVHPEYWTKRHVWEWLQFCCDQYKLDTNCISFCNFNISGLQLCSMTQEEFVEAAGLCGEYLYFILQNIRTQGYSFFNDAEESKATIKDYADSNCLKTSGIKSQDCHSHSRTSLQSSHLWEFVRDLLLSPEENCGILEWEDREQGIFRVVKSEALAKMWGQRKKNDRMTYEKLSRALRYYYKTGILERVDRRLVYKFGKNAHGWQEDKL
To be noted: protein: recombinant; tags: N-terminal GST; dsDNA, one strand shown. Summed up:
as §1

In another experiment the target is T12, ETV3 (Homo sapiens, UniProt P41162-2 1-143).
T12 sequence: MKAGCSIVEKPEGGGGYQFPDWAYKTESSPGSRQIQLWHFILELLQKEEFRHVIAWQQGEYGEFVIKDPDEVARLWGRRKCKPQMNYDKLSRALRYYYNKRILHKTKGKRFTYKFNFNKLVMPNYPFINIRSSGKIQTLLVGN
To be noted: protein: recombinant; tags: N-terminal GST; dsDNA, one strand shown. Summed up: as §1

For another experiment, the target named is ETV6 (Homo sapiens, UniProt P41212 1-452). The settings on record: protein: recombinant; tags: N-terminal GST; dsDNA, one strand shown. An outline of the steps:
as §1

Chain of ELF4 (Q99607 whole entry): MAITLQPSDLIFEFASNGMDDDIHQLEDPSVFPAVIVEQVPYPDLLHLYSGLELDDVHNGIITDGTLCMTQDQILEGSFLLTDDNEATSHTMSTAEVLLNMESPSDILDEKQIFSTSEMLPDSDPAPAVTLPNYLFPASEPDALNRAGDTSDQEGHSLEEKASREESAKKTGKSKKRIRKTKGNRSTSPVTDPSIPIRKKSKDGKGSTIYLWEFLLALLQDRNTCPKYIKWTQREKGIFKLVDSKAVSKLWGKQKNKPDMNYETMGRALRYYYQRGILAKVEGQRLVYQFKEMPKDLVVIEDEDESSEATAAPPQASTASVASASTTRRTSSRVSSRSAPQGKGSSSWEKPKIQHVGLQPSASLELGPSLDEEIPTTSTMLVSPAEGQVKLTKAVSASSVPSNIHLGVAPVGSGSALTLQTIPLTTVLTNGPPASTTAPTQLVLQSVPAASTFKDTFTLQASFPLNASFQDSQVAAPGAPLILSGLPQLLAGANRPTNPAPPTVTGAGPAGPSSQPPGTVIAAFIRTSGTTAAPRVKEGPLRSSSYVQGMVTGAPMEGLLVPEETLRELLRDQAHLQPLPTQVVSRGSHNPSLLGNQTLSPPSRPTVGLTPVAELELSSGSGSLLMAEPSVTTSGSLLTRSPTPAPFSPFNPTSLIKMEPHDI
Chain of ETV5 (P41161 whole entry): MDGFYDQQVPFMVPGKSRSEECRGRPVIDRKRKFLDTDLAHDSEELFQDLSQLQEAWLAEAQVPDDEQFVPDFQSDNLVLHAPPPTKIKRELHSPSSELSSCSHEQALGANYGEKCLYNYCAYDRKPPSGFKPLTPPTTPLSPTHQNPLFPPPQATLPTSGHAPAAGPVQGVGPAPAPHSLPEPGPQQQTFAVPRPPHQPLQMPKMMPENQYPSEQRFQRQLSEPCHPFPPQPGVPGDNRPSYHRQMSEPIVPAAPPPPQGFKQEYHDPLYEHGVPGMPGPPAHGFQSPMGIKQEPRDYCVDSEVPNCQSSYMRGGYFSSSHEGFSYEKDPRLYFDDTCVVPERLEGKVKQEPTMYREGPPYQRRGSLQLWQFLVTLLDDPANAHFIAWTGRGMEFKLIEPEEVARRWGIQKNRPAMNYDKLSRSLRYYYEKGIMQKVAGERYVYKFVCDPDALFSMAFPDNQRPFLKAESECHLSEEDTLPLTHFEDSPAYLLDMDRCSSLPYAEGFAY
Chain of ETV1 (P50549 whole entry): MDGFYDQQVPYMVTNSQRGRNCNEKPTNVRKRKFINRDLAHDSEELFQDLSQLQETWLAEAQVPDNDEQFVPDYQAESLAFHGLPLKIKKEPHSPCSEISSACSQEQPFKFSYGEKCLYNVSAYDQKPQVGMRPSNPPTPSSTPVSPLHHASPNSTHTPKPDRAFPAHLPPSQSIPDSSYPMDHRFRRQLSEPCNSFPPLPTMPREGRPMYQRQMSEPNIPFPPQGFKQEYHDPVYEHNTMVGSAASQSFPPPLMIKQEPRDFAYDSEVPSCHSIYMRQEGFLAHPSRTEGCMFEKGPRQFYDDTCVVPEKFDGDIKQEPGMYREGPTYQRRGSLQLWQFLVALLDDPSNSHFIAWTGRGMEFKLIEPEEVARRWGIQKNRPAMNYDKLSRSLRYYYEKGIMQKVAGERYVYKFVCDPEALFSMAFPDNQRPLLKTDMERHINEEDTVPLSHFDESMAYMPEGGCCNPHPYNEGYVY
Chain of ETV6 (P41212 whole entry): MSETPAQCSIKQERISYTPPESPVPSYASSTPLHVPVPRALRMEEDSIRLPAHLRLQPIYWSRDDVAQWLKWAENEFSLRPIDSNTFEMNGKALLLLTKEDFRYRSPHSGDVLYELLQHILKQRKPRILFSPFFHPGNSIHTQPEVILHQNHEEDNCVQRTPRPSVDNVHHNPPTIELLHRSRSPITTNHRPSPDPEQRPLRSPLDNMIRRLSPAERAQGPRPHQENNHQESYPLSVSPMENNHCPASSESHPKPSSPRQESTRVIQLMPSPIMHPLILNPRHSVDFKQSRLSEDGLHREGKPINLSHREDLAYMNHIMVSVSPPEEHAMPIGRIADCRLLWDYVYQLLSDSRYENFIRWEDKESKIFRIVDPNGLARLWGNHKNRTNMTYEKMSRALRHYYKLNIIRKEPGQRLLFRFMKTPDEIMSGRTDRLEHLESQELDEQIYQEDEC
Chain of HSF1 (Q00613 whole entry): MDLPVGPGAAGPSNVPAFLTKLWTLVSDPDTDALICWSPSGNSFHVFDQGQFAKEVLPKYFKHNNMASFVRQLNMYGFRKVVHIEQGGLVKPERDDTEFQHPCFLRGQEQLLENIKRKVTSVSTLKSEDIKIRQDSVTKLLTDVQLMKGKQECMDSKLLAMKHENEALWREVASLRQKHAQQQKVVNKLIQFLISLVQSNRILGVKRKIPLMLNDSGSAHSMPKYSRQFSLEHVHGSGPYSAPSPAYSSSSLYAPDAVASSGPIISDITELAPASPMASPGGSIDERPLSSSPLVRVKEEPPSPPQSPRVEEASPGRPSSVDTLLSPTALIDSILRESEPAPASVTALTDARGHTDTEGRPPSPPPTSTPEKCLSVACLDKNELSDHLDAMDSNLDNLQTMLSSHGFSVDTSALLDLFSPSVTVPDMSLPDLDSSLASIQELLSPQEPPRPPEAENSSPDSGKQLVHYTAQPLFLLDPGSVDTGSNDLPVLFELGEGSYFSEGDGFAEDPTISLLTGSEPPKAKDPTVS
Chain of CRX (O43186 whole entry): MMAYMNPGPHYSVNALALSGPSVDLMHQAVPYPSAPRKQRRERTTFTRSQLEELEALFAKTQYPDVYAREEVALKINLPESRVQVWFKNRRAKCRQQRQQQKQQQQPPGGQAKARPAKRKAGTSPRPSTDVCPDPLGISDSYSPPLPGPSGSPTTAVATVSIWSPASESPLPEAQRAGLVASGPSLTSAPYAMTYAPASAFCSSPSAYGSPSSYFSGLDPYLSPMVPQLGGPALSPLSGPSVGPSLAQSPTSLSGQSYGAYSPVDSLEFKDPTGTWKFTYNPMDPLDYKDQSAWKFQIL

With TCAACT, the binding signal with FEV is 1.36 fold enrichment (6-mer frequency, TF over GST control); in the experiment with ETV5, 1.26 fold enrichment (6-mer frequency, TF over GST control); with HSF1, 1.2 fold enrichment (6-mer frequency, TF over GST control); with SPIC it was 1.32 fold enrichment (6-mer frequency, TF over GST control); in the experiment with ELF4, 1.27 fold enrichment (6-mer frequency, TF over GST control); with ELK4, 1.36 fold enrichment (6-mer frequency, TF over GST control). For the same sequence, the binding signal with ETV2 is 1.41 fold enrichment (6-mer frequency, TF over GST control); in the experiment with ELF3 it was 1.37 fold enrichment (6-mer frequency, TF over GST control); in the experiment with CRX, 1.34 fold enrichment (6-mer frequency, TF over GST control); in the experiment with ETV1, 1.26 fold enrichment (6-mer frequency, TF over GST control); with ERF it was 1.31 fold enrichment (6-mer frequency, TF over GST control); with ETV3L, 1.32 fold enrichment (6-mer frequency, TF over GST control). The binding signal was 1.34 fold enrichment (6-mer frequency, TF over GST control) with ETS2; 1.27 fold enrichment (6-mer frequency, TF over GST control) with SPDEF; 1.12 fold enrichment (6-mer frequency, TF over GST control) with ETV7; 1.24 fold enrichment (6-mer frequency, TF over GST control) with ELF5; 1.31 fold enrichment (6-mer frequency, TF over GST control) with ETV3; 1.33 fold enrichment (6-mer frequency, TF over GST control) with ETV6.

These data come from publication PMC7862700, “An all-to-all approach to the identification of sequence-specific readers for epigenetic DNA modifications on cytosine”.
